Data published in the supplement of paper PMC10849652.
Of roughly 7,900 targets only a part is listed; those with a hit were picked by preference. About 0.6% of all pairs of compound and target were hits. Unmarked numbers belong to inactive results.

How the values were obtained:
Assay in all cases: log2 fold change, soluble protein after heating vs DMSO (PISA); higher = thermal stabilisation; K562 cells, 10 uM, 30 min; active = over 0.2 and 3.5 SD of the protein, either way, in both replicates (recomputed)
[1] = compound: CC1=C(C=C(C=C1)NC(=O)C2=CC(=CC=C2)C(C)(C)C#N)NC3=CC4=C(C=C3)N=CN(C4=O)C
Summary of the method: (§1)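 K562 cells at 2×10^6 cells/mL were treated with 10 μM compound for 30 min. Aliquots were heated for 3 min across 48°C-58°C, pooled, and extracted in PBS with 0.5% NP-40 at 4°C; soluble protein was the supernatant after 21,000xg for 90 min. Soluble protein was quantified by TMTpro 16plex LC-MS/MS with channel sums equalised, and reported as log2 fold change in thermal stability against DMSO controls, with values from duplicates.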

[2] = compound: CC1=C(C=C(C=C1)NC(=O)C2=CC(=CC=C2)N(C)C)NC(=O)C3=CC=C(C=C3)O
Summary of the method: as §1

[3] = compound: CC1=CC=C(C=C1)SC2=C3C=C(SC3=CN=C2)C(=O)N
Summary of the method: as §1

[4] = compound: CC1=NC(=CC=C1)C2=C(N=C(N2)C(C)(C)C)C3=CC4=NC=CN=C4C=C3
Summary of the method: as §1

Nexturastat A = compound: CCCCN(Cc1ccc(C(=O)NO)cc1)C(=O)Nc1ccccc1 [Nexturastat A]
Summary of the method: as §1

vemurafenib = compound: CCCS(=O)(=O)Nc1ccc(F)c(C(=O)c2c[nH]c3ncc(-c4ccc(Cl)cc4)cc23)c1F [vemurafenib]
Summary of the method: as §1

[5] = compound: CCCS(=O)(=O)Nc1ccc(F)c(C(=O)c2c[nH]c3ncc(Cl)cc23)c1F
Summary of the method: as §1

[6] = compound: CCCc1cc(C)[nH]c(=O)c1CNC(=O)c1cc(-c2ccnc(N3CCN(C)CC3)c2)cc2c1cnn2C(C)C
Summary of the method: as §1

givinostat = compound: CCN(CC)Cc1ccc2cc(COC(=O)Nc3ccc(C(=O)NO)cc3)ccc2c1 [givinostat]
Summary of the method: as §1

barasertib = compound: CCN(CCCOc1ccc2c(Nc3cc(CC(=O)Nc4cccc(F)c4)[nH]n3)ncnc2c1)CCOP(=O)(O)O [barasertib]
Summary of the method: as §1

UniProt P13473, sequence (P13473 whole entry, looked up): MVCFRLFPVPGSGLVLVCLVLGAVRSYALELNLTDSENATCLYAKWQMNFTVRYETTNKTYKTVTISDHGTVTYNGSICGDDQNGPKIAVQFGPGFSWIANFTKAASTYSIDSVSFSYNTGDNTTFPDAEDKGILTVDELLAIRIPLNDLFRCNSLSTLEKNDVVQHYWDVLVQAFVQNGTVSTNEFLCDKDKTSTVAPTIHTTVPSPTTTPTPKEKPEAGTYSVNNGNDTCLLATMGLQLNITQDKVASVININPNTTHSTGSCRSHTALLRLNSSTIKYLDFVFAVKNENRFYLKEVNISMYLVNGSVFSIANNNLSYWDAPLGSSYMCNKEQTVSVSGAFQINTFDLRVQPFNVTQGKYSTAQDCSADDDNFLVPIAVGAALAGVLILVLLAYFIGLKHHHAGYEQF
UniProt Q14681, sequence (Q14681 whole entry, looked up): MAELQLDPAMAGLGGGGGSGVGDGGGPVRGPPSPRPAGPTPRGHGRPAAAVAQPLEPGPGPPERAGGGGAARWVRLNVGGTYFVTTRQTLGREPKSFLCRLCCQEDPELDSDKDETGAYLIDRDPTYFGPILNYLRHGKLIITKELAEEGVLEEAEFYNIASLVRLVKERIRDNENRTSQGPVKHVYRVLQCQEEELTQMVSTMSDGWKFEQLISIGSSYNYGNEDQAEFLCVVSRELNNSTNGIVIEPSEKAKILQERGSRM
UniProt Q5XKP0, sequence (Q5XKP0 whole entry, looked up): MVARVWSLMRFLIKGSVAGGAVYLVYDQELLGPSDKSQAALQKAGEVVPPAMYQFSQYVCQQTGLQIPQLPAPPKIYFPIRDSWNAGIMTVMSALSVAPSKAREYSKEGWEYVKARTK
UniProt Q14145, sequence (Q14145 whole entry, looked up): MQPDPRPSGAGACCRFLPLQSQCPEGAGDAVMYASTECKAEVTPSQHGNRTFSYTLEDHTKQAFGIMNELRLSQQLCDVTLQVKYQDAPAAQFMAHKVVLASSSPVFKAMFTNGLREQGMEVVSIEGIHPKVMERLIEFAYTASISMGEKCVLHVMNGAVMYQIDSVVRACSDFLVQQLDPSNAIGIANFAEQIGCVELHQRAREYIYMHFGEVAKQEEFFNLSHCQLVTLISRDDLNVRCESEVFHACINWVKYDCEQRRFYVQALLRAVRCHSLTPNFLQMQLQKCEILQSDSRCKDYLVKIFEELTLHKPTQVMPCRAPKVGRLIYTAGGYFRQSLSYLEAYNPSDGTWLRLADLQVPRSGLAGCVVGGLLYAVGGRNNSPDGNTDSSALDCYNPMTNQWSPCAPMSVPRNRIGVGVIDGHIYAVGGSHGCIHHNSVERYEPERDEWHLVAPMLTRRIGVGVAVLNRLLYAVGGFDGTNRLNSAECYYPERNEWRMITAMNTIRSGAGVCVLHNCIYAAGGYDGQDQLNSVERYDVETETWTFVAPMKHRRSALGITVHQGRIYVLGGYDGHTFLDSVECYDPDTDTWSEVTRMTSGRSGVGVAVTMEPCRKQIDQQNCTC
UniProt P27816, sequence (P27816 whole entry, looked up): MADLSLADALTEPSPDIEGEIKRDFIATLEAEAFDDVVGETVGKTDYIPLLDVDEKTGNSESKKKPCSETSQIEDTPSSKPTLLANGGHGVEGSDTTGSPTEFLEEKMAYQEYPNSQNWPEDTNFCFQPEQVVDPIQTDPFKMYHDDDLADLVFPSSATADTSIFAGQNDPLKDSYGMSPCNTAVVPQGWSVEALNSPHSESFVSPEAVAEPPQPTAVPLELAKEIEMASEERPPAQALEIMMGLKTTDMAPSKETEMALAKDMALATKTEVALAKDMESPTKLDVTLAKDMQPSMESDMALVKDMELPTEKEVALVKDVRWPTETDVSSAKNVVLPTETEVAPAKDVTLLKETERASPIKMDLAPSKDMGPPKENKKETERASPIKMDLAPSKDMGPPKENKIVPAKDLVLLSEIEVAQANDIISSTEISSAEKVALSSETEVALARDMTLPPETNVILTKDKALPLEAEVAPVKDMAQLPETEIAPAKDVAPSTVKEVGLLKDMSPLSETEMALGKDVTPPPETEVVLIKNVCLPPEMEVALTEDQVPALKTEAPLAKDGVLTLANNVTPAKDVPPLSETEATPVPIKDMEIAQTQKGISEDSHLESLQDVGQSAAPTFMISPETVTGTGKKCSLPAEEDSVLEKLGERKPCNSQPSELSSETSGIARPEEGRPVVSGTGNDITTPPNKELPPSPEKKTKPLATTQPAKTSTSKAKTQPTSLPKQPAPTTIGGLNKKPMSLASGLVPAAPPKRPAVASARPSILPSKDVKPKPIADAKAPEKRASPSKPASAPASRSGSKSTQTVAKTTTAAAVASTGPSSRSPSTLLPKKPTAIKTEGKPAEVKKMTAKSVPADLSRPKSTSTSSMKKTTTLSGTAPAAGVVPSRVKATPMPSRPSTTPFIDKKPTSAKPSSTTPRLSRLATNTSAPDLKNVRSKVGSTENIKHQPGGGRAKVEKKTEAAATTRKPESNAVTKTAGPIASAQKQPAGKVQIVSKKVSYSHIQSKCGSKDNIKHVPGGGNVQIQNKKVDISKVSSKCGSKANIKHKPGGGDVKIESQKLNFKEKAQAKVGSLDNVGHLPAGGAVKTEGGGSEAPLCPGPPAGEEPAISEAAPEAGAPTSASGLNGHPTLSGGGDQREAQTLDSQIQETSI
UniProt Q02750, sequence (Q02750 whole entry, looked up): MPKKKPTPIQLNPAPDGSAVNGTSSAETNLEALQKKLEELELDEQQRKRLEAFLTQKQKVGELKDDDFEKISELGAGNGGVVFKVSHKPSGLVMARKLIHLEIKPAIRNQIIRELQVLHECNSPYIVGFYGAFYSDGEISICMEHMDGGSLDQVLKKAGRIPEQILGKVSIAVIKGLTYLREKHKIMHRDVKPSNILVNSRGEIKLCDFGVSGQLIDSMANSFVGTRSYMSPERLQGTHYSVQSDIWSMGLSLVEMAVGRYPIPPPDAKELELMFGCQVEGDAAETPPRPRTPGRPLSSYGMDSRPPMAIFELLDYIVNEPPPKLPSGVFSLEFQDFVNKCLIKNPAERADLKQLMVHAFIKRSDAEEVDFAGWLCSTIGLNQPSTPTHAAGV
UniProt Q13123, sequence (Q13123 whole entry, looked up): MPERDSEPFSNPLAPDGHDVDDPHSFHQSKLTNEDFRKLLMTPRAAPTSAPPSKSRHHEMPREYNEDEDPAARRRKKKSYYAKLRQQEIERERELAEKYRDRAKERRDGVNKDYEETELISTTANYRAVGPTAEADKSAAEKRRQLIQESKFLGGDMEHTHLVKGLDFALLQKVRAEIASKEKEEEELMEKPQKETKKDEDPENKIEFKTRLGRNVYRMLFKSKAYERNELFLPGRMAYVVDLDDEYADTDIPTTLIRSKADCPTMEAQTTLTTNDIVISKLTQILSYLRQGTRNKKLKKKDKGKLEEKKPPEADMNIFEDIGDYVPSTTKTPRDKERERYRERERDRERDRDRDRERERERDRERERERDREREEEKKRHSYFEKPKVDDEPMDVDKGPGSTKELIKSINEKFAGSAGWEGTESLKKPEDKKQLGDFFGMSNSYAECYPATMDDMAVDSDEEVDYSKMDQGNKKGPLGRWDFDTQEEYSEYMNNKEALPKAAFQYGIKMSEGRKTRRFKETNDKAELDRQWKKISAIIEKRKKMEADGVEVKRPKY
UniProt O95140, sequence (O95140 whole entry, looked up): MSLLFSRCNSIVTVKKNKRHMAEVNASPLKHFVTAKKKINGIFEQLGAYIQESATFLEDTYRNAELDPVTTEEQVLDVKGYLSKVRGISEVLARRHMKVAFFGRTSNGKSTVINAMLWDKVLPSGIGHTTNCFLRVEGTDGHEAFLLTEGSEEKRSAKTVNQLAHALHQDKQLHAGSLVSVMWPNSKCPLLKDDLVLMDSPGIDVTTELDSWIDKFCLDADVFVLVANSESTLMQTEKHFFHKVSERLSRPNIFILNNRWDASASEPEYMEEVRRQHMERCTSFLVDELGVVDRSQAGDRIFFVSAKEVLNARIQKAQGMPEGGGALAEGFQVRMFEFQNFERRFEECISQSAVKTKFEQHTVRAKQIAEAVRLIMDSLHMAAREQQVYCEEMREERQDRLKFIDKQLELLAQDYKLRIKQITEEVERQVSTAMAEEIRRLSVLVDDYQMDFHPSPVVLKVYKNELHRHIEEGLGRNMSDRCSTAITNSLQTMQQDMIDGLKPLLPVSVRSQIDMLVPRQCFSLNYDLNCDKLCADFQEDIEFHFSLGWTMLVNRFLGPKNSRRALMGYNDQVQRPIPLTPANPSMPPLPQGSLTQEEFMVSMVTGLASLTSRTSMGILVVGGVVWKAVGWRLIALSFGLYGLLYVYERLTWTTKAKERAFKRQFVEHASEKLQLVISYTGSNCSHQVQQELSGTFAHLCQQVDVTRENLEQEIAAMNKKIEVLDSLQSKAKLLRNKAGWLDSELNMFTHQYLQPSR
UniProt Q9C0E8, sequence (Q9C0E8 whole entry, looked up): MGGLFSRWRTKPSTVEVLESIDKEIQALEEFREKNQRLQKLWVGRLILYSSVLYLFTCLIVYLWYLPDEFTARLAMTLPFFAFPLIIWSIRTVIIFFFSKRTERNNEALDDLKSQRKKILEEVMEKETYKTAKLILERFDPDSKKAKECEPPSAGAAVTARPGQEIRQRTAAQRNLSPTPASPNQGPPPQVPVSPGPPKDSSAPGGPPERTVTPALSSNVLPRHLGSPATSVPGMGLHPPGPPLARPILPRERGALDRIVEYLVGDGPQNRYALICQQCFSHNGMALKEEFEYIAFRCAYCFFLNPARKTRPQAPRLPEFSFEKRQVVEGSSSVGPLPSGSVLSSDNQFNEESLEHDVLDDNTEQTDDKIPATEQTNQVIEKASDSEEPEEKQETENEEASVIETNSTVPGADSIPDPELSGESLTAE
UniProt Q9Y287, sequence (Q9Y287 whole entry, looked up): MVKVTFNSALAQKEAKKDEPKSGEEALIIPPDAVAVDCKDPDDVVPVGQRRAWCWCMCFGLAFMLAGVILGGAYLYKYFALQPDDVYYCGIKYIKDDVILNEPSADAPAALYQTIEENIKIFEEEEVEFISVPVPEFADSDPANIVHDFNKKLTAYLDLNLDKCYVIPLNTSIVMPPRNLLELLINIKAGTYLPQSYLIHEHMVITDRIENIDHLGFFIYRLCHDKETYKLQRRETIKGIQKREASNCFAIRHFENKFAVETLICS

Target	log2 fold change [1]	log2 fold change [2]	log2 fold change [3]	log2 fold change [4]	log2 fold change (Nexturastat A)	log2 fold change (vemurafenib)	log2 fold change [5]	log2 fold change [6]	log2 fold change (givinostat)	log2 fold change (barasertib)
LNPK (UniProt Q9C0E8)	-0.011	0.01	-0.038	0.016	-0.023	-0.042	-0.027	-0.028	-0.018	0.012
MAGEC2 (UniProt Q9UBF1)	0.017	0.045	-0.046	0.057	0	0.035	0.04	0.005	-0.013	-0.005
MAP2K1 (UniProt Q02750)	-0.013	0.001	0.029	0.049	-0.061	-0.009	0.018	0.129	0.007	0.005
JAK3 (UniProt P52333)	-0.002	-0.056	0.066	0.099	-0.478 (active)	-0.032	-0.029	0.016	-0.16	0.016
LBR (UniProt Q14739)	0.045	-0.035	-0.002	0.045	-0.108	0.063	0.05	-0.009	0.125	0.024
ILRUN (UniProt Q9H6K1)	0.06	-0.02	0.088	0.005	0.072	0.059	0.135	-0.026	-0.051	-0.044
LTN1 isoform 3 (UniProt O94822)	-0.013	-0.031	-0.008	-0.006	0.104	0.039	0.058	0.017	0.065	0.042
METTL18 (UniProt O95568)	-0.026	0.018	-0.032	0.028	-0.164	0.014	0.05	-0.042	-0.245	0.012
MAP4 (UniProt P27816)	-0.006	0.007	-0.018	-0.01	0.003	-0.018	-0.007	0.002	-0.004	-0.046
JMJD6 isoform 3 (UniProt Q6NYC1)	0.055	-0.085	0.092	0.024	-0.147	0.002	0.049	0.071	-0.095	-0.007
MFF (UniProt Q9GZY8)	-0.036	0.002	0.039	0.02	0.006	-0.013	0.018	-0.117	0.033	0.036
INPP5B (UniProt P32019)	0.02	-0.06	-0.071	0.007	0.096	-0.006	-0.004	0.062	0.105	0.069
LAMP2 (UniProt P13473)	0	0.093	-0.043	0.066	-0.104	0.05	0.048	-0.028	-0.02	0.007
MFN2 (UniProt O95140)	-0.021	-0.029	0.018	0.009	-0.022	0.019	0.064	-0.004	0.01	0.025
KCTD2 (UniProt Q14681)	-0.421	0.087	-0.343	-0.084	0.072	-0.164	-0.468	-0.163	0.078	0.018
L2HGDH (UniProt Q9H9P8)	0.03	0.009	0.021	-0.046	-0.102	0.015	-0.042	-0.081	-0.016	0.011
KIF1B isoform 4 (UniProt O60333)	-0.07	0.058	0.008	0.024	0.024	0.002	0.043	0.018	0.122	0.073
IK (UniProt Q13123)	0.032	0.039	-0.035	-0.026	0.093	0.086	-0.002	0.036	0.021	0.047
IRF3 (UniProt Q14653)	0.18	-0.081	0.011	0.077	-0.046	0.074	0.098	0.011	0.031	-0.015
KEAP1 (UniProt Q14145)	-0.024	0.032	0.005	-0.009	0.038	0.054	0.101	0.004	0.034	0.082
MICOS13 (UniProt Q5XKP0)	0.041	-0.06	0.056	0.065	-0.065	0.018	0.077	-0.069	0.027	0.034
LUC7L3 (UniProt O95232)	-0.046	0.034	-0.036	0.086	-0.008	0.024	0.013	-0.009	0.003	0.022
LMBR1 isoform 3 (UniProt Q8WVP7)	-0.156	0.17	0.128	0.036	0.134	0.049	0.175	-0.086	0	-0.007
MIEN1 (UniProt Q9BRT3)	-0.011	-0.029	0.036	-0.054	-0.002	0.081	0.073	0.016	0	0.132
IRF2BPL (UniProt Q9H1B7)	0.013	-0.006	0.015	0.068	0.038	0.014	0.049	0.008	0.05	-0.044
ITM2B (UniProt Q9Y287)	0.01	-0.052	0.036	-0.046	-0.05	-0.101	-0.016	-0.482	0.001	0.076
MAST4 (UniProt O15021)	0.003	-0.246	0.061	0.044	-0.08	0.021	0.055	0.072	-0.024	0.028
